Assay results reported in publication PMC5540273 (PLoS ONE, 2017).

Key:
Details in all cases: concentration: 1 μM, replicates: in singlicate; n = 1
MET = tested on: MET
MINK = tested on: T1, MINK
T1 construct: gene MINK1

MKK7 = tested on: MKK7
MKNK1 = tested on: MKNK1
MKNK2 = tested on: MKNK2
MLCK = tested on: T2, MLCK
T2 construct: gene MYLK3

MLK1 = tested on: T3, MLK1
T3 construct: gene MAP3K9

MLK2 = tested on: MLK2
MLK3 = tested on: MLK3
MRCKA = tested on: MRCKA
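Note: KINOMEscan kinase panel screen.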

| Structure (SMILES) | %Inh (MET) [%] | %Inh (MINK) [%] | %Inh (MKK7) [%] | %Inh (MKNK1) [%] | %Inh (MKNK2) [%] | %Inh (MLCK) [%] | %Inh (MLK1) [%] | %Inh (MLK2) [%] | %Inh (MLK3) [%] | %Inh (MRCKA) [%] |
| --- | --- | --- | --- | --- | --- | --- | --- | --- | --- | --- |
| CCC(=O)c1c(-c2ccccc2)c2cc(Cl)ccc2c(=O)n1Cc1cc(S(C)(=O)=O)n(CC(N)=O)n1 | 0 | 14 | 0 | 0 | 0 | 0 | 0 | 10 | 1 | 0 |
| COc1cc2ncn(-c3cc(OCc4ccc(S(C)(=O)=O)cc4)c(C(N)=O)s3)c2cc1OC [GW869979] | 9 | 38 | 6 | 0 | 12 | 0 | 4 | 0 | 0 | 0 |
| Cc1nnc(-c2ccc(C)c(-c3ccc(C(=O)O)cc3)c2)o1 [GW608005] | 0 | 0 | 13 | 0 | 0 | 0 | 0 | 0 | 0 | 0 |
| COC(=O)c1c(-c2ccccc2)c2cc(Br)ccc2c(=O)n1Cc1ccc(S(C)(=O)=O)cc1 | 2 | 10 | 19 | 8 | 0 | 3 | 1 | 0 | 0 | 0 |
| Cc1c(Cn2c(C)nn3c(=O)cc(N4CCO[C@H](C)C4)nc23)cccc1C(F)(F)F [GSK2373690] | 0 | 0 | 0 | 3 | 9 | 9 | 0 | 14 | 3 | 0 |
| Nc1ncnc2c1ncn2-c1cccc2ccccc12 [SKF-97184] | 0 | 12 | 0 | 0 | 0 | 0 | 0 | 19 | 0 | 0 |
| Fc1cccc(CSc2nnc(-c3ccc4c(c3)CCO4)o2)c1 | 10 | 5 | 6 | 3 | 4 | 7 | 0 | 0 | 0 | 0 |
| Nc1n[nH]c2ncc(-c3ccccc3)cc12 [SB-517081] | 0 | 11 | 0 | 53 | 88 | 0 | 17 | 0 | 0 | 3 |
| CCC(=O)c1c(-c2ccccc2)c2cc(Cl)ccc2c(=O)n1Cc1ccc(C(=O)O)cc1 | 0 | 0 | 0 | 0 | 0 | 0 | 0 | 0 | 0 | 0 |
| CC(C)(C)c1ccc(C(=O)Nc2cn3cc(-c4ccccc4)ccc3n2)cc1 | 0 | 36 | 0 | 0 | 13 | 14 | 0 | 0 | 0 | 0 |
| COc1cc2nccc(Nc3ccc(OCc4ccc(NC(C)=O)cc4)cc3)c2cc1OC.Cl [GW440135] | 0 | 70 | 27 | 6 | 15 | 0 | 0 | 2 | 14 | 9 |
| COc1ccc(Nc2nccc(N3CCC(NS(=O)(=O)c4ccc(NC(C)=O)cc4)C3)n2)cc1 (stereo not shown) [GSK1379729] | 10 | 3 | 19 | 22 | 0 | 0 | 0 | 48 | 18 | 10 |
| Cc1nn2c(=O)cc(N3CCOCC3)nc2n1Cc1cccc(Cl)c1Cl [GSK2342769] | 1 | 0 | 0 | 0 | 4 | 7 | 0 | 0 | 0 | 10 |
| COc1ccc(CNC(=O)NC2CCN(c3ccnc(Nc4ccc(F)cc4)n3)C2)cc1 (stereo not shown) [GSK1379706] | 0 | 80 | 10 | 0 | 0 | 8 | 0 | 0 | 17 | 16 |
| CCCNC(=O)Nc1ccc(Oc2ncnc3ccn(C)c23)cc1 | 8 | 1 | 0 | 23 | 0 | 0 | 6 | 6 | 0 | 3 |
| CCc1ccc(-c2ccc3c(c2)-c2nn(C)cc2S(=O)(=O)N3C)cc1 | 0 | 41 | 16 | 37 | 0 | 28 | 1 | 29 | 11 | 0 |
| COc1cccc(C2=C(Nc3cccc(C(=O)O)c3)C(=O)NC2=O)c1 [SB-390770] | 0 | 7 | 15 | 2 | 0 | 0 | 0 | 47 | 45 | 17 |

| Structure (SMILES) | %Inh (MET) [%] | %Inh (MINK) [%] | %Inh (MKK7) [%] | %Inh (MKNK1) [%] | %Inh (MKNK2) [%] | %Inh (MLCK) [%] | %Inh (MLK1) [%] | %Inh (MLK2) [%] | %Inh (MLK3) [%] | %Inh (MRCKA) [%] |
| --- | --- | --- | --- | --- | --- | --- | --- | --- | --- | --- |
| O=C(Nc1n[nH]c2cc(-c3ccccc3F)ccc12)C1CC1 [SB-733371] | 0 | 69 | 10 | 0 | 18 | 29 | 0 | 5 | 0 | 0 |
| COc1cc2ncn(-c3cc(OCc4ccncc4)c(C(N)=O)s3)c2cc1OC [GSK336313] | 0 | 15 | 19 | 5 | 2 | 0 | 0 | 0 | 19 | 0 |
| Cc1ccccc1COc1cc(-n2cnc3cc(Cl)ccc32)sc1C(N)=O [GW813349] | 24 | 35 | 0 | 2 | 0 | 0 | 11 | 9 | 0 | 29 |
| CCS(=O)(=O)c1ccc(OC)c(Nc2ncc(-c3ccc(F)cc3)o2)c1.Cl [GW591947] | 0 | 0 | 0 | 0 | 0 | 0 | 0 | 0 | 6 | 10 |
| COc1cc(Nc2nccc(N3CCC(NC(=O)C(C)c4ccc(Cl)cc4)C3)n2)cc(OC)c1OC (stereo not shown) [GSK1379757] | 0 | 0 | 15 | 0 | 16 | 0 | 22 | 0 | 28 | 15 |
| O=C(Nc1n[nH]c2nc(-c3ccccc3)c(Cl)cc12)C1CC1 [SB-734909] | 0 | 28 | 0 | 17 | 8 | 26 | 0 | 0 | 0 | 0 |
| COc1cc(OC)cc(-c2cc3cnc(N)nc3nc2NC(=O)NC(C)(C)C)c1 | 0 | 9 | 0 | 0 | 0 | 0 | 0 | 0 | 0 | 0 |
| Nc1nc(-c2ccccc2F)c(-c2ccnc3ccccc23)s1 [GW560459] | 0 | 81 | 15 | 12 | 0 | 0 | 0 | 0 | 5 | 15 |
| COc1cc2ncn(-c3cc(OCc4ccncc4Br)c(C(N)=O)s3)c2cc1OC [GW854278] | 0 | 44 | 0 | 15 | 8 | 0 | 2 | 17 | 9 | 0 |
| CCc1nc(-c2cccc(C)c2)c(-c2ccncc2)s1 | 4 | 50 | 0 | 0 | 16 | 6 | 0 | 0 | 17 | 0 |
| Nc1ncnc2c1ncn2-c1ccc(Cl)cc1 [AH2635] | 0 | 0 | 0 | 26 | 24 | 0 | 0 | 18 | 15 | 0 |
| CCC(=O)c1c(-c2ccccc2)c2cc(Cl)ccc2c(=O)n1Cc1cc(S(C)(=O)=O)n(CC(F)F)n1 | 6 | 0 | 0 | 0 | 0 | 0 | 42 | 0 | 0 | 0 |
| Cc1cc(Nc2nc(-c3cccc(C)n3)nc3ccccc23)ccn1 [GW872411] | 32 | 1 | 0 | 1 | 0 | 0 | 0 | 28 | 0 | 0 |
| O=C(Nc1ccc2c(c1)OCO2)NC1CCN(c2ccnc(NCc3ccc(F)cc3)n2)CC1 [GSK1379859] | 0 | 0 | 0 | 0 | 0 | 0 | 0 | 0 | 0 | 0 |
| CN(C)c1cc(-c2ccc3c(N)n[nH]c3c2)nc(N)n1 [GSK2219329] | 0 | 0 | 0 | 0 | 9 | 0 | 3 | 0 | 3 | 0 |
| Cc1nnc(-c2ccc3ncn(-c4ccc(S(C)=O)cc4)c3c2)o1 (stereo not shown) | 0 | 14 | 12 | 0 | 20 | 11 | 0 | 0 | 0 | 0 |
| O=C(NCCNc1ccnc(Nc2ccc(F)cc2)n1)Nc1ccc2c(c1)OCO2 [GSK1379882] | 0 | 4 | 0 | 23 | 5 | 0 | 0 | 0 | 0 | 9 |
